Reference: PubChem BioAssay (NCATS)
Values joined by “and” are separate entries in the source; they are usually repeats but may differ in a detail not shown here. Equal values may be shown once. Inconclusive results are not listed. Active and inactive are the calls of the source. Calls follow the shape of the dose curve; as a rule, active = well fitted curve in the direction sought with a large enough effect; inconclusive = small, poorly fitted or top-dose-only effect, or another doubt; inactive = no such curve, though single readings can be large; an effect the other way counts as inactive or inconclusive.

How the values were obtained:
[1] = BET inhibitor-based combinations targeting novel dependencies in MECOM-rearranged (r) AML: SET-2 cell line (AID 2202231); details: SET-2 AML cells viability, CellTiter-Glo luminescence, 48 h; viability: hits give low values, concentration not given here; also: nearly all actives have a fitted effect of over 35% in size;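 as to viability: plate controls were DMSO treated cells for no effect and wells without cells for full effect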
In short: (§1)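 A 48 hr incubation preceded viability reading by CellTiter-Glo, with 15 min room-temperature development. Dose series had 11 points; normalization used DMSO and empty wells; AUC was computed and mean-centered per line as Z-AUC.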

[2] = BET inhibitor-based combinations targeting novel dependencies in MECOM-rearranged (r) AML: OCI-AML3 cell line (AID 2202232); details: Potency: OCI-AML3 viability; also: nearly all actives have a fitted effect of over 35% in size
In short: as §1

[3] = BET inhibitor-based combinations targeting novel dependencies in MECOM-rearranged (r) AML: MV-4-11 cell line (AID 2202233); also: nearly all actives have a fitted effect of over 45% in size
In short: (§2)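 Each compound is tested in an 11-point concentration series against 500 seeded cells/well for 48 hr. The luminescent viability signal is normalized to DMSO and blank wells, then reduced to AUC and a cell-line-centred Z-AUC.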

[4] = BET inhibitor-based combinations targeting novel dependencies in MECOM-rearranged (r) AML: HNT-34 cell line (AID 2202234); also: nearly all actives have a fitted effect of over 35% in size
In short: as §2

[5] = BET inhibitor-based combinations targeting novel dependencies in MECOM-rearranged (r) AML: UCSD-AML1 cell line (AID 2202235); also: nearly all actives have a fitted effect of over 40% in size
In short: as §2

[6] = BET inhibitor-based combinations targeting novel dependencies in MECOM-rearranged (r) AML: AML-191 cell line (AID 2202236; also: nearly all actives have a fitted effect of over 35% in size)
In short: as §1

[7] = BET inhibitor-based combinations targeting novel dependencies in MECOM-rearranged (r) AML: AML-194 cell line (AID 2202237; also: nearly all actives have a fitted effect of over 40% in size)
In short: as §1
Potency is read from the fitted curve at half-maximal effect.

O=C(NO)c1cnc(N2C[C@H]3C[C@@H]2CN3c2cc(C(F)(F)F)ccn2)nc1
active: Potency [1] 2350 nM | Potency [2] 3720 nM | Potency [3] 2090 nM | Potency [4] 3720 nM | Potency [5] 3720 nM | Potency [6] 4170 nM | Potency [7] 4170 nM

N[C@@H]1CN(c2c(F)cc3c(=O)c(C(=O)O)cn([C@@H]4C[C@@H]4F)c3c2Cl)CC12CC2
inactive: viability [1] 105% | Potency [2] | Potency [3] | Potency [4] | Potency [5] | Potency [6] | Potency [7]

CC1(N)CCN(c2cnc(-c3cccc(Cl)c3Cl)c(N)n2)CC1
active: Potency [3] 2880 nM
inactive: viability [1] 110% | Potency [2] | Potency [4] | Potency [5] | Potency [6] | Potency [7]

O=C([O-])C[O-].[Pt+2]
inactive: viability [1] 115% | Potency [2] | Potency [3] | Potency [4] | Potency [5] | Potency [6] | Potency [7]

CC1(C)OC2=C(C(=O)c3ccccc3C2=O)[C@H](NCc2ccccc2)[C@@H]1O
active: Potency [1] 6610 nM | Potency [2] 11800 nM | Potency [3] 8330 nM | Potency [4] 7420 nM | Potency [5] 9340 nM | Potency [6] 7420 nM | Potency [7] 7420 nM

COC(=O)[C@@H]1CC2=CC(=O)CC[C@]2(C)[C@@]23O[C@@H]2C[C@@]2(C)[C@@H](CC[C@@]24CCC(=O)O4)[C@H]13
inactive: viability [1] 106% | Potency [2] | Potency [3] | Potency [4] | Potency [5] | Potency [6] | Potency [7]

NC(CC1c2ccccc2Oc2ccccc21)(C(=O)O)C1CC1C(=O)O (centres undefined)
inactive: viability [1] 118% | Potency [2] | Potency [3] | Potency [4] | Potency [5] | Potency [6] | Potency [7]

C[C@@H]1COCCN1c1cc(-c2ccnn2C)c2ccnc(-c3ccn[nH]3)c2n1
active: Potency [1] 83.3 nM | Potency [2] 52.5 nM | Potency [3] 118 nM | Potency [4] 296 nM | Potency [5] 66.1 nM | Potency [6] 296 nM | Potency [7] 332 nM

CCC1=C[C@@H]2CN(C1)Cc1c([nH]c3ccccc13)[C@@](C(=O)OC)(c1cc3c(cc1OC)N(C)[C@H]1[C@@](O)(C(=O)OC)[C@H](OC(C)=O)[C@]4(CC)C=CCN5CC[C@]31[C@@H]54)C2
active: Potency [1] 7230 nM | Potency [2] 257 nM | Potency [3] 323 nM | Potency [4] 229 nM | Potency [5] 407 nM | Potency [6] 645 nM | Potency [7] 645 nM

O=C(/C=C/c1ccc2ccc(C(F)(F)F)cc2n1)c1ccncc1
active: Potency [1] 2630 nM | Potency [2] 1860 nM | Potency [3] 1050 nM | Potency [4] 1320 nM | Potency [5] 1660 nM | Potency [6] 1860 nM | Potency [7] 2350 nM

CCc1cc2c(c(OCC(F)(F)F)c(C(=O)NC3CCN(C(=O)CO)CC3)n2C)c(=O)n1CC(=O)c1ccccc1
inactive: viability [1] 103% | Potency [2] | Potency [3] | Potency [5] | Potency [6] | Potency [7]
active: Potency [4] 16600 nM

Cc1ccc(C(=O)OCc2ccc([C@@H](CN)C(=O)Nc3ccc4cnccc4c3)cc2)c(C)c1
active: Potency [1] 14400 nM | Potency [2] 8110 nM | Potency [3] 3230 nM | Potency [4] 5120 nM | Potency [5] 14400 nM | Potency [6] 9100 nM | Potency [7] 8110 nM

O=C(O)CCNc1cc(N2CCc3ccccc3CC2)nc(-c2cccnc2)n1
inactive: viability [1] 116% | Potency [3] | Potency [4] | Potency [5] | Potency [6] | Potency [7]
active: Potency [2] 9340 nM

CCN[C@H]1C[C@H](C)S(=O)(=O)c2sc(S(N)(=O)=O)cc21
inactive: viability [1] 114% | Potency [2] | Potency [3] | Potency [4] | Potency [5] | Potency [6] | Potency [7]

CN(CCOc1ccc(C[C@H](Nc2ccccc2C(=O)c2ccccc2)C(=O)O)cc1)c1ccccn1
inactive: viability [1] 94.3% and 95.3% | Potency [2] | Potency [3] | Potency [4] | Potency [5] | Potency [6] | Potency [7]

COC(=O)c1ccc([C@H]2c3[nH]c4ccccc4c3C[C@H](C(=O)OC)N2C(=O)CCl)cc1
active: Potency [1] 93.4 nM | Potency [2] 105 nM | Potency [3] 833 nM | Potency [4] 93.4 nM | Potency [5] 166 nM | Potency [6] 132 nM | Potency [7] 105 nM

Cc1nnn(C)c1-c1cnc2c3ccc(C(C)(C)O)cc3n([C@H](c3ccccc3)C3CCOCC3)c2c1
active: Potency [1] 14.8 nM | Potency [2] 5.9 nM | Potency [3] 4.2 nM | Potency [4] 29.5 nM | Potency [5] 26.3 nM | Potency [6] 26.3 nM | Potency [7] 66.1 nM
